# Shown is part of a subset that was picked to be rich in hits.
# N370S GC – qHTS Assay for Inhibitors and Activators of N370S glucocerebrosidase as a Potential Chaperone Treatment of Gaucher Disease; hit rate 0.092% among 330,000; Potency, µM (series often up to 59.4 µM), for inactives: at the highest dose activity change, negative = inhibition, hits mostly inhibitors; N370S GC spleen homogenate, 4MU-glucoside fluorescence; AID 2101, 2009;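 note: potency is the fitted concentration of half-maximal effect; 0% = full enzyme activity and -100% = no enzyme basal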
# ClpP mod – qHTS Assay for Activators of ClpP; purified B. subtilis ClpP, FRET peptide cleavage, 20 min; Potency, µM (highest dose often 57.5 µM), without a hit: top-dose activity change, negative = active; hit rate 1.9% among 340,000; AID 651965, 2013; active = well fitted falling curve with a large enough effect; inconclusive = small, poorly fitted or top-dose-only effect; inactive = no such curve, though single readings can be large or run the other way; note: potency is the fitted concentration of half-maximal effect; the source files actives as falling curves though it sought activators and does not explain the sign; nearly all actives have a fitted effect of over 65% in size
# Target sequence (P80244 whole entry, looked up): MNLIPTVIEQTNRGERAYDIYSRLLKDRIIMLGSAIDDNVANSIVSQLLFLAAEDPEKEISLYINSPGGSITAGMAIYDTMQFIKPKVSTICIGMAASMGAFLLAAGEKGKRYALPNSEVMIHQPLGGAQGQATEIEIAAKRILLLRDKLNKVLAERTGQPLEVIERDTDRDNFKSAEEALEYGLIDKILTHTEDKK
#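 Buffer: 100 mM Tris/HCl pH8, 100 mM KCl, 0.05% low protease BSA, 2.5% glycerol, 0.01% Tween-20. ClpP 10 microg/mL final; 20 min RT; delta FRET normalized to ADEP and DMSO controls.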
# CBFb RUNX1 block – qHTS Assay for Compounds Blocking the Interaction Between CBF-beta and RUNX1 for the Treatment of Acute Myeloid Leukemia | Runt-related transcription factor 1 (Homo sapiens) + Core-binding factor subunit beta … | AlphaScreen CBFb-His/RUNX1-biotin binding, biochemical | Potency, µM (doses to about 59.8 µM), inactives show top-dose activity, negative = inhibition, most hits filed as inhibitors | 230,000 tested, under 10 active | AID 1477, 2009; note: % of control where 0% means no effect
#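 Room-temperature protein-protein interaction test with 30 nM each of His-tagged CBF-beta and biotinylated RUNX1, 15 min with compound, then 90 min with nickel plus streptavidin beads. Signal read in AlphaScreen mode.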
# a7 integrin act – qHTS for Activators of Integrin-Mediated Alleviation for Muscular Dystrophy | Potency, µM (doses to about 38.3 µM), inactives show at the top dose activation, actives largely listed as activators | hit rate 0.064% among 350,000 | alpha7betagal myoblasts, beta-gal FDG fluorescence, 48 h;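 note: potency is the fitted concentration of half-maximal effect; 100% = response of the positive control SU9516; nearly all actives have a fitted effect of over 60% in size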
#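 Alpha7betagal+/- myoblasts (passage 13) were plated 16-24 hr, then exposed to compounds (1:260 dilution of DMSO stock) for 48 hours at 37C. After MPER lysis, β-galactosidase reporter activity was read as FDG fluorescence (ex 480/em 540) after 30 minutes.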
# GRP78 ERSR act – qHTS for Inducers of the Endoplasmic Reticulum Stress Response (ERSR) in Human Glioma: qHTS | hit rate 0.02% among 420,000 | U87-MG GRP78 promoter luciferase reporter, 16 h | Potency, µM, for the others: at the top dose activation, most hits filed as activators | AID 602332, 2012; note: potency is the fitted concentration of half-maximal effect; series mostly up to about 76 µM; % of control where 0% means no effect; nearly all actives have a fitted effect of over 35% in size
#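 ERSR induction read as luciferase luminescence (Bright-Glo, 10 min at room temperature) in stably transfected human U87-MG glioma cells exposed to compounds for 16 h, using GRP78 as sensor.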
# Apoferritin bind – qHTS Assay for Identification of Novel General Anesthetics; hit rate 0.074% among 350,000; Potency, µM (top dose mostly 77.5 µM), inactives show top-dose activity change, negative = displacement, actives largely listed as inhibitors; Ferritin light chain (Equus caballus), P02791; AID 485281, 2010; apoferritin/1-aminoanthracene competitive binding, fluorescence; note: potency is the fitted concentration of half-maximal effect; % is set by controls: 0 for no effect and ±100 for the full control effect; nearly all actives have a fitted effect of over 20% in size
# Target sequence (P02791 2-175 limits assumed): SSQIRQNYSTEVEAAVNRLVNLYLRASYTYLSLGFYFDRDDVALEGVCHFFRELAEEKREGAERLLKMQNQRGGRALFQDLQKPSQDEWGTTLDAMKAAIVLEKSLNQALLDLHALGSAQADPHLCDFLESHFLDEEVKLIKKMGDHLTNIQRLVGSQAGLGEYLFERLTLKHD
#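 10 uM apoferritin + 50% sat. 1-AMA, PBS; cpd 10 min RT; Ex380/Em535 endpoint; normalized to free probe vs complex; 4-param Hill fit; propofol titration as pos. ctrl.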
# Starred values were filed as active, the others as inactive; u = inconclusive; x = no result shown; [ ] = remark or other dose. Unless noted, calls come from the whole dose curve; as a rule, active = well fitted curve in the direction sought with a large enough effect; inconclusive = small, poorly fitted or top-dose-only effect, or another doubt; inactive = no such curve, though single readings can be large; an effect the other way counts as inactive or inconclusive.
SMILES,N370S GC,ClpP mod,CBFb RUNX1 block,a7 integrin act,GRP78 ERSR act,Apoferritin bind
COC(=O)c1cc(NS(=O)(=O)c2ccc(NCc3cccnc3)c([N+](=O)[O-])c2)cc(C(=O)OC)c1,-1.3%,28.2µM*,-0.8%,-20.4%,-0.7%,-5.4%
COC(=O)c1c(C)oc(C)c1S(=O)(=O)N1CCCCC1,-2.0%,17.8µM*,-0.1%,-8.5%,-4.6%,1.2%
Cc1cnc2c(C)ccc(C)c2c1/C=C/c1ccc(N(C)C)cc1,x,-3.0%,x,x,-3.4%,x
Cn1c(-c2ccncc2)nc2cc(C(=O)N[C@H]3CCCCNC3=O)cc(NC(=O)C3CCC3)c21,x,x,x,x,-3.4%,x
COc1ccc(Nc2cc3n(c(=O)n2)CCc2cc(OC)c(OC)cc2-3)cc1,-7.9%,-0.5%,x,-24.0%,-0.2%,3.3%
CCCCCCOc1ccc(C(=O)NCCCn2ccnc2)cc1,u,x,-4.6%,-6.8%,0.0%,14.1µM*
CC(C)N(C(=O)/C=C/c1cccc([N+](=O)[O-])c1)C(C)C,13.6%,-0.9%,-3.1%,1.2%,-0.3%,u
COc1ccc(-c2ccnc(-n3ncc(C(=O)NCc4ccon4)c3C3CC3)n2)cc1F,x,x,x,x,-1.4%,x
CC(NC(CCc1ccccc1)C(=O)O)C(=O)N1CCCC1C(=O)O (stereo not drawn),x,x,x,x,-4.3%,x
COC(=O)C1=C(C)NC(C)=C(C(=O)OC)C1c1cn(-c2ccccc2)nc1-c1ccco1,9.7%,28.2µM*,-4.3%,41.0%,-1.5%,-0.8%
NC(C(=O)O)c1cc(O)cc(O)c1 (stereo not drawn),8.7%,x,u,x,-1.8%,x
COc1ccc(OC)c(/C=C2\C=Cc3ccccc32)c1,x,-16.2%,x,x,-1.5%,x
COc1ccc(NC(C)c2cc(Cl)ccc2O)cc1 (stereo not drawn),u,3.16µM*,0.1%,6.2%,-8.3%,-14.7%
COc1cccc(C2CC(c3cccs3)=NN2C(=O)CSc2nc3ccccc3o2)c1OC (stereo not drawn),16.7%,8.91µM*,-1.5%,1.9%,-1.2%,-9.4%
COc1cc2c(NC3CCN(C)CC3)nc(N3CCCN(C)CC3)nc2cc1OCCCCCCN(C)C,x,4.3%,x,x,-4.6%,x
Cc1nc2ccccc2nc1CN1CCOc2ccc(C3(O)CCN(c4ccccc4F)CC3)cc2C1,x,x,x,x,-5.6%,x
COc1ccc(/C=C/c2nc(C#N)c(NC3CCCCC3)o2)cc1OC,x,4.5%,x,x,2.9%,294.3%
O=S(Cc1ccc(Br)cc1)Cc1nnc(SCc2c(F)cccc2Cl)n1-c1ccccc1 (stereo not drawn),2.1%,31.6µM*,-9.0%,35.7%,-3.8%,-10.7%
Cc1ccc(C2NC(=O)c3c(sc4c3CCN(C)C4)N2)o1 (stereo not drawn),23.1%,28.2µM*,-21.4%,-29.0%,-4.6%,200.0%
COc1ccc2c(c1)c(=O)oc1cc(OCC(=O)N3CCc4ccccc4C3)ccc12,3.2%,4.47µM*,u,-23.2%,-1.1%,-14.7%
CCC(=O)Nc1ccc2c(c1)C(=O)N(C1CCCCC1)C2=O,6.0%,22.4µM*,-2.7%,-14.4%,0.8%,-10.9%
COc1ccccc1-c1nc2cc(C(=O)NC[C@H]3CCc4ccccc4O3)cc(NC(C)=O)c2n1C,x,x,x,x,-3.6%,x
Cc1cc(=O)[nH]c(SCC(=O)N2CCCC2)n1,x,22.4µM*,x,16.4%,-2.2%,x
COCCn1c(-c2ccc(-c3ccccc3Cl)o2)nc2c1c(=O)[nH]c(=O)n2CC(C)C,4.3%,3.98µM*,2.7%,-12.1%,-2.6%,-15.0%
CN1CCc2c(sc3c2C(=O)NC(c2ccccc2)N3)C1 (stereo not drawn),u,0.6%,-2.2%,-8.1%,-3.1%,3.2%
SMILES,N370S GC,ClpP mod,CBFb RUNX1 block,a7 integrin act,GRP78 ERSR act,Apoferritin bind
Cc1nnc(C(C)C)n1C1C[C@H]2CC[C@@H](C1)N2CC[C@H](NC(=O)C1CCC(F)(F)CC1)c1ccccc1 (stereo partly drawn),x,x,x,x,-3.0%,x
Cc1ccc2cc(CN(CCCN3CCOCC3)C(=O)NC3CCCCC3)c(=O)[nH]c2c1C,-5.2%,28.2µM*,3.1%,-9.4%,-0.1%,-17.7%
CCCCN1CC(C(=O)NCc2ccc(C)cc2)CC1=O (stereo not drawn),1.5%,20µM*,2.6%,2.2%,-5.6%,-10.1%
Cc1c(C(=O)Nc2cccc(-c3nc4ccccc4s3)c2)oc2ccccc12,x,22.4µM*,x,x,-0.7%,56.5%
O=C1OC2(c3cc(Br)c(O)c(Br)c3Oc3c2cc(Br)c(O)c3Br)c2c(Cl)c(Cl)c(Cl)c(Cl)c21,-16.7%,x,x,x,x,x
O=C(NC1CCCCC1)N(CCN1CCCC1)Cc1cc2cc3c(cc2[nH]c1=O)OCCO3,-10.9%,35.5µM*,0.9%,-25.9%,2.3%,-5.1%
Cc1ccc(NC(=O)CCc2c(C)nc3cc(-c4ccccc4)nn3c2C)cc1F,x,28.2µM*,x,x,-8.8%,-11.5%
CC(=O)c1cccc(NC(=O)C(OC(=O)/C=C/c2ccc3c(c2)OCO3)c2ccccc2)c1 (stereo not drawn),21.9%,28.2µM*,-2.3%,15.2%,0.2%,-17.3%
Cc1[nH]c2ccccc2c1C(=O)CNc1ccc(Br)cc1,x,-0.2%,x,x,-5.5%,x
CC(C)Sc1nnc(NC(=O)CCc2ccccc2)s1,10.8%,0.9%,7.6%,11.4%,-0.7%,-5.3%
Cc1ccc(-n2c(-c3ccccc3)n[nH]c2=S)cc1,-1.1%,-8.6%,-5.9%,7.9%,-6.0%,-2.5%
CCS(=O)(=O)c1ccc2oc(SCC(=O)NC3CCCC(C)C3C)nc2c1 (stereo not drawn),x,1.2%,-5.7%,24.6%,-5.1%,50.1µM*
Cc1cc(C(=O)O)c(=O)[nH]c1C,8.6%,25.1µM*,1.6%,15.1%,-4.0%,-6.9%
CCOc1ccc(N(CC(=O)NC2CCCC2)S(=O)(=O)c2c(C)[nH]c(=O)[nH]c2=O)cc1,7.94µM*,2.1%,u,-14.7%,-4.3%,6.5%
CCCCc1c(O)c2ccccc2n(CCCC)c1=O,10.2%,0.3%,6.8%,-17.4%,-2.6%,4.2%
Cc1cccc(-c2noc(CN(C(=O)C34CC5CC(CC(C5)C3)C4)C(C)C)n2)c1,7.3%,31.6µM*,7.4%,36.0%,0.3%,-4.2%
CC1(C)Cc2c(cnn2-c2ccccc2)-c2c1c1ccccc1n2CC(O)CCl (stereo not drawn),1.5%,22.4µM*,-6.9%,-23.3%,-2.6%,-8.0%
COCCOC(=O)C1=C(C)NC(=O)NC1c1cn(-c2ccccc2)nc1-c1cccs1 (stereo not drawn),4.8%,-6.0%,-0.4%,-17.4%,7.0%,u

# From PubChem BioAssay
